# The supplement of paper PMC10849652
# Of roughly 7,900 targets only a part is listed; those with a hit were picked by preference. About 0.6% of all pairs of compound and target were hits. Values without a mark were called inactive.
# Key:
# Assay in all cases: log2 fold change, soluble protein after heating vs DMSO (PISA); higher = thermal stabilisation; K562 cells, 10 uM, 30 min; active = over 0.2 and 3.5 SD of the protein, either way, in both replicates (recomputed)
# [1] = compound: CS(=O)(=O)c1ccc(-c2cnc(N)c(C(=O)Nc3ccccc3)n2)cc1
# Outline: (§1)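 K562 cells at 2×10^6 cells/mL were treated for 30 min with 10 μM compound, and aliquots were heated for 3 min over 48°C-58°C before pooling. Extraction used PBS with 0.5% NP-40 at 4°C, and soluble protein was the supernatant after 21,000xg for 90 min, measured by TMTpro 16plex LC-MS/MS with channel sums equalised. Thermal stability values, relative to control samples and from duplicates, are log2 fold changes.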
# crizotinib = compound: C[C@@H](Oc1cc(-c2cnn(C3CCNCC3)c2)cnc1N)c1c(Cl)ccc(F)c1Cl [crizotinib]
# Outline: as §1
# [2] = compound: C[C@@H]1COCCN1C2=NC(=NC(=C2)C3(CC3)S(=O)(=O)C)C4=C5C=CNC5=CC=C4
# Outline: as §1
# [3] = compound: C[C@H](C1=CC=C(C=C1)C(=O)NC2=C3C=CNC3=NC=C2)N
# Outline: as §1
# duvelisib = compound: C[C@H](Nc1ncnc2nc[nH]c12)c1cc2cccc(Cl)c2c(=O)n1-c1ccccc1 [duvelisib]
# Outline: as §1
# gandotinib = compound: Cc1cc(Nc2cc(CN3CCOCC3)c3nc(C)c(Cc4ccc(Cl)cc4F)n3n2)n[nH]1 [gandotinib]
# Outline: as §1
# tozasertib = compound: Cc1cc(Nc2cc(N3CCN(C)CC3)nc(Sc3ccc(NC(=O)C4CC4)cc3)n2)n[nH]1 [tozasertib]
# Outline: as §1
# [4] = compound: Cc1cc(SCc2sc(-c3ccc(C(F)(F)F)cc3)nc2C)ccc1OCC(=O)O
# Outline: as §1
# doramapimod = compound: Cc1ccc(-n2nc(C(C)(C)C)cc2NC(=O)Nc2ccc(OCCN3CCOCC3)c3ccccc23)cc1 [doramapimod]
# Outline: as §1
# ispinesib = compound: Cc1ccc(C(=O)N(CCCN)[C@@H](c2nc3cc(Cl)ccc3c(=O)n2Cc2ccccc2)C(C)C)cc1 [ispinesib]
# Outline: as §1
# bafetinib = compound: Cc1ccc(NC(=O)c2ccc(CN3CC[C@H](N(C)C)C3)c(C(F)(F)F)c2)cc1Nc1nccc(-c2cncnc2)n1 [bafetinib]
# Outline: as §1
# [5] = compound: Cc1cccc(CC(=O)N2CCc3c2ccc(-c2cn(C)c4ncnc(N)c24)c3F)n1
# Outline: as §1
# nilotinib = compound: Cc1cn(-c2cc(NC(=O)c3ccc(C)c(Nc4nccc(-c5cccnc5)n4)c3)cc(C(F)(F)F)c2)cn1 [nilotinib]
# Outline: as §1
# [6] = compound: Cc1nc(Nc2n[nH]c3c2CN(C(=O)N[C@H](CN(C)C)c2ccccc2)C3(C)C)c2sccc2n1
# Outline: as §1
# dasatinib = compound: Cc1nc(Nc2ncc(C(=O)Nc3c(C)cccc3Cl)s2)cc(N2CCN(CCO)CC2)n1 [dasatinib]
# Outline: as §1
# [7] = compound: Cc1ncc(-c2ccnc(Nc3ccc(S(C)(=O)=O)cc3)n2)n1C(C)C
# Outline: as §1
# [8] = compound: Cn1cc(-c2ccc3c(c2)CCN3C(=O)Cc2cccc(C(F)(F)F)c2)c2c(N)ncnc21
# Outline: as §1
# [9] = compound: Cn1cc(-c2ccc3nnc(C(F)(F)c4ccc5ncccc5c4)n3n2)cn1
# Outline: as §1
# tipifarnib = compound: Cn1cncc1[C@@](N)(c1ccc(Cl)cc1)c1ccc2c(c1)c(-c1cccc(Cl)c1)cc(=O)n2C [tipifarnib]
# Outline: as §1
# mubritinib = compound: FC(F)(F)c1ccc(/C=C/c2nc(COc3ccc(CCCCn4ccnn4)cc3)co2)cc1 [mubritinib]
# Outline: as §1
# Sequence of UniProt P22830 (P22830 whole entry, looked up): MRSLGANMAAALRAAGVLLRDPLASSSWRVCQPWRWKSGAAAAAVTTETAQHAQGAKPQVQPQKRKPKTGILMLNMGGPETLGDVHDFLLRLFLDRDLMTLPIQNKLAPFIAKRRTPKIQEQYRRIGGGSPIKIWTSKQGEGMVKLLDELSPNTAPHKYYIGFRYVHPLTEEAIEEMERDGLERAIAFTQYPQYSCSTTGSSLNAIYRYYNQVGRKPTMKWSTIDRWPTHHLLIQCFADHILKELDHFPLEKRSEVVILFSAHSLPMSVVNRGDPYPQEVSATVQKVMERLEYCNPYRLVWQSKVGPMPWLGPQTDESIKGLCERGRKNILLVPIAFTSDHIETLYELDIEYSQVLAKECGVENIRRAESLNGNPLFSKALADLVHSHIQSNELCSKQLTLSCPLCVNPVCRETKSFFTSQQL
# Sequence of UniProt P07686 (P07686 whole entry, looked up): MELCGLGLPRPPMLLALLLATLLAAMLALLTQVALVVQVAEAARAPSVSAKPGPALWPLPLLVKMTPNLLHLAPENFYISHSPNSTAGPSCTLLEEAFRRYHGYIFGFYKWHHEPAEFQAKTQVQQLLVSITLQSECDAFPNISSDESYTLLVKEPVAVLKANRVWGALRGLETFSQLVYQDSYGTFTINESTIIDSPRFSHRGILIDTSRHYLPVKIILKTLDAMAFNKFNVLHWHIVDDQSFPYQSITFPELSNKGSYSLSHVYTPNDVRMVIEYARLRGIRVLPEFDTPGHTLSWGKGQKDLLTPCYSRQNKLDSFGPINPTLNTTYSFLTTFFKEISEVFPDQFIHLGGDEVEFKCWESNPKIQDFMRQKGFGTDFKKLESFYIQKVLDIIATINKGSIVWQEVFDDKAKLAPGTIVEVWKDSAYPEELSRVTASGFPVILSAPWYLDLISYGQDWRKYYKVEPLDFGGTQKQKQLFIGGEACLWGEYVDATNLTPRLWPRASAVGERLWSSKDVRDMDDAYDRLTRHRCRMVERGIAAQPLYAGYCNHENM
# Sequence of UniProt Q53R41 (Q53R41 whole entry, looked up): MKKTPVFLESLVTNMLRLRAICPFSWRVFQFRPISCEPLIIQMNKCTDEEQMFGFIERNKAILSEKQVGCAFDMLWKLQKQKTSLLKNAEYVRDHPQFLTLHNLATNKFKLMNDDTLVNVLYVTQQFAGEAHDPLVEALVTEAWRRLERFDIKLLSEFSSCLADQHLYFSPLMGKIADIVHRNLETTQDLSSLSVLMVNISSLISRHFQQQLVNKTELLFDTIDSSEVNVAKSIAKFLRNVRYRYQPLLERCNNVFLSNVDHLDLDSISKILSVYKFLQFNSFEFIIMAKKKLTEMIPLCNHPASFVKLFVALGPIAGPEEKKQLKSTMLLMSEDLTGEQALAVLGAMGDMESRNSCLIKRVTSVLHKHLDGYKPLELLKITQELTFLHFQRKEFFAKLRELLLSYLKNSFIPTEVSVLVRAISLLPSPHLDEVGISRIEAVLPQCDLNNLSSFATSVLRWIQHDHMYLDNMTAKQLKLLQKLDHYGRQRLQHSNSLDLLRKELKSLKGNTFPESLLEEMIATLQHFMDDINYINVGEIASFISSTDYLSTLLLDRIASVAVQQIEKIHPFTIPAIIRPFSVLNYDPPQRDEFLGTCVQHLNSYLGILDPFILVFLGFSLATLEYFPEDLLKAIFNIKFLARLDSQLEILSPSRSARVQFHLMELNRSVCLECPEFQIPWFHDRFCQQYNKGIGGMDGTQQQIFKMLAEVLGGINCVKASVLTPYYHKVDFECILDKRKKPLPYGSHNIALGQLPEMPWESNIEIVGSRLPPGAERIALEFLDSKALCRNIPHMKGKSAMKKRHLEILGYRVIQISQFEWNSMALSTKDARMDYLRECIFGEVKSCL
# Sequence of UniProt Q14527 (Q14527 whole entry, looked up): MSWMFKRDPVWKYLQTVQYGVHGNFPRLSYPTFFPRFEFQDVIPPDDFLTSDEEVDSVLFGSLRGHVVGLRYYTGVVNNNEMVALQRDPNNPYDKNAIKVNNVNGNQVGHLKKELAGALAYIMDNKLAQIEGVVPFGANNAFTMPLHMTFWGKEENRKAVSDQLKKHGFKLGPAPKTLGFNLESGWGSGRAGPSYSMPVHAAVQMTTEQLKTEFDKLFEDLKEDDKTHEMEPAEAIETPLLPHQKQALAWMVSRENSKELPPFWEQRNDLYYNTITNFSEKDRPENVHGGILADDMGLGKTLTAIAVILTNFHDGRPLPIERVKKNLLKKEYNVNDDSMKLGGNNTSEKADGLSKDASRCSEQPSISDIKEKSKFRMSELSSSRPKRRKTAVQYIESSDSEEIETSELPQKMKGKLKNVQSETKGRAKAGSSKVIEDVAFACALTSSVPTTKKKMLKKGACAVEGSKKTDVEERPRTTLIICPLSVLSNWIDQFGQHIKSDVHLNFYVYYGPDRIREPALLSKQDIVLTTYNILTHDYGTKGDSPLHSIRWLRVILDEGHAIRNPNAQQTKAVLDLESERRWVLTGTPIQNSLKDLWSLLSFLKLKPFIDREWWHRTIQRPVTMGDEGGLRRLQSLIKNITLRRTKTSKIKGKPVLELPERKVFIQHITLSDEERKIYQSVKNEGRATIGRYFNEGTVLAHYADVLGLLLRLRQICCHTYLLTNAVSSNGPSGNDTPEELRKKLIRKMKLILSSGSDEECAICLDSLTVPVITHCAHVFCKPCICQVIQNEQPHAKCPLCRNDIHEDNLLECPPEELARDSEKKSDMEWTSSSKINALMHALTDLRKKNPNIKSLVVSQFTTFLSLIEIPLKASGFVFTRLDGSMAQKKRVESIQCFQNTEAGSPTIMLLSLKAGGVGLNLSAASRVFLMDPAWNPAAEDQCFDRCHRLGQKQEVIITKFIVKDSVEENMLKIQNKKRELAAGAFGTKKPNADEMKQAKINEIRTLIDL
# Sequence of UniProt O14929 (O14929 whole entry, looked up): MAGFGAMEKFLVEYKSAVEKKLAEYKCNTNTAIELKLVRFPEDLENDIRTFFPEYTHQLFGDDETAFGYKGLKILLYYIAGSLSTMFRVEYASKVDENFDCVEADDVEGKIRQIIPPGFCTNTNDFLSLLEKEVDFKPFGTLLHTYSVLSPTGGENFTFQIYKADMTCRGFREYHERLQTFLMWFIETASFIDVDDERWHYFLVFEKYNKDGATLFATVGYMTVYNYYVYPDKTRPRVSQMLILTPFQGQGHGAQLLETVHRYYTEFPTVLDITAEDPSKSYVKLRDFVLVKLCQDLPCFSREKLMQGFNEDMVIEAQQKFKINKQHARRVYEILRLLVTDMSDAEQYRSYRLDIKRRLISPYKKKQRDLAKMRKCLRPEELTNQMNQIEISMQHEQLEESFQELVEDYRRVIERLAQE
# Sequence of UniProt P55084 (P55084 whole entry, looked up): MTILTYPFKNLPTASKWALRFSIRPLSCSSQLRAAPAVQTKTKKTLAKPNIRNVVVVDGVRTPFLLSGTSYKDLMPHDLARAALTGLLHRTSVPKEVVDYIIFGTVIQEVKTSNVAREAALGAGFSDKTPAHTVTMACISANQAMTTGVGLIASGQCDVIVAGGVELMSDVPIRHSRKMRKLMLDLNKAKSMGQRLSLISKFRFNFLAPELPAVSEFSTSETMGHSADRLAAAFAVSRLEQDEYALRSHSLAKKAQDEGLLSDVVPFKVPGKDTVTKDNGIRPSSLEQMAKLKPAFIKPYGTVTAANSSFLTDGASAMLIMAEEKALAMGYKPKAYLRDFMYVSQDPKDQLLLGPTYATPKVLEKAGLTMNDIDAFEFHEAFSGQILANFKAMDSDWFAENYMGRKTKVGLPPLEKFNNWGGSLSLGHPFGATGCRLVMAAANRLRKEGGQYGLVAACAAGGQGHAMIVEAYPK
# Sequence of UniProt Q9Y3D6 (Q9Y3D6 whole entry, looked up): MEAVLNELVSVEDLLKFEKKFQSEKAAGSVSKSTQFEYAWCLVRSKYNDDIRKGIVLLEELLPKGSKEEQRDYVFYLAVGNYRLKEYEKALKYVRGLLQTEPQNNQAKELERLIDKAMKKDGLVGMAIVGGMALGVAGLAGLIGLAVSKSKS
Target,log2 fold change [1],log2 fold change (crizotinib),log2 fold change [2],log2 fold change [3],log2 fold change (duvelisib),log2 fold change (gandotinib),log2 fold change (tozasertib),log2 fold change [4],log2 fold change (doramapimod),log2 fold change (ispinesib),log2 fold change (bafetinib),log2 fold change [5],log2 fold change (nilotinib),log2 fold change [6],log2 fold change (dasatinib),log2 fold change [7],log2 fold change [8],log2 fold change [9],log2 fold change (tipifarnib),log2 fold change (mubritinib)
HADHB (UniProt P55084),-0.087,0.109,0.099,-0.023,0.229,0.083,-0.112,0.138,0.167,0.199,0.251,0.132,0.074,-0.106,-0.072,0.032,0.155,0.108,-0.264,0.571 (active)
HAT1 (UniProt O14929),-0.011,0.013,0.007,-0.225,-0.031,0.019,0.024,0.033,-0.04,0.135,-0.115,0.017,0.004,-0.035,-0.044,-0.025,0.024,0.006,0.004,-0.033
IFI30 (UniProt P13284),0.013,-0.011,-0.083,-0.02,-0.129,0.042,0.027,0.035,-0.044,0.002,-0.41 (active),0.007,0.068,0.015,0.016,-0.049,0.097,0.002,0.04,0.044
FASTKD1 (UniProt Q53R41),0.097,0.001,0.097,-0.027,0.035,-0.284,-0.253,0.12,0.037,-0.013,0.098,-0.021,-0.183,0.54 (active),-0.168,-0.053,0.217,-0.064,,
FECH isoform 2 (UniProt P22830),0.527,0.021,0.161,-0.12,0.263,0.178,0.162,0.029,0.071,-0.37,0.315,-0.125,0.189,-0.04,0.46,0.134,0.549,0.248,0.134,0.034
HEXB (UniProt P07686),-0.009,-0.377 (active),0.058,-0.021,0.008,-0.013,0.012,-0.031,-0.007,-0.128,-0.468 (active),-0.04,0.002,0.032,0.039,-0.024,0.021,0.01,0.026,0.008
HLTF (UniProt Q14527),-0.034,0.045,-0.143,0.006,-0.006,-0.078,-0.023,0.063,-0.003,0.006,-0.003,0.017,0.099,-0.193,-0.035,0.015,-0.035,-0.01,0.007,0.051
FIS1 (UniProt Q9Y3D6),-0.017,0.045,0.037,-0.286 (active),-0.143,0.032,0.079,0.071,0.02,-0.007,-0.087,-0.034,0.041,-0.002,-0.044,0.007,0.111,0.07,-0.024,0.053
